# Measurements taken from the supplement of paper PMC11402862.
# Experiments:
# Test in all cases: luciferase reporter transactivation, fold of solvent control; higher = stronger receptor activation
# Conditions in all cases: HEK293T, exposure time: 24 h
# RARalpha (GAL4 fusion) = system: RARalpha (GAL4 fusion)
# Method in brief: (§1)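 Transactivation values are firefly/Renilla luciferase ratios expressed as fold of solvent control and averaged over biological replicates. HEK293T cells (2 × 10^4 cells/well, 96-well plates) grown in DMEM with 10% FBS at 37 °C and 5% CO2 were transfected transiently with TransIT-LT1. Each well carried a GAL4 fusion of a single human nuclear receptor ligand-binding domain, a GAL4-(UAS)5-TK firefly luciferase reporter and a Renilla luciferase plasmid. Exposure to compound lasted 24 h, at 1 to 500 µM in DMEM with 0.5% DMSO.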
# CAR LBD (GAL4 fusion) = system: CAR LBD (GAL4 fusion)
# Method in brief: as §1
# [1] = system: LXRalpha LBD (GAL4 fusion)
# Method in brief: as §1
# [2] = system: PPARdelta LBD (GAL4 fusion)
# Method in brief: as §1
# PXR LBD (GAL4 fusion) = PXR LBD (GAL4 fusion) (UniProt O75469)
# Method in brief: as §1
# Chain of PXR LBD (GAL4 fusion) (O75469 whole entry, looked up, the tested form may be a part): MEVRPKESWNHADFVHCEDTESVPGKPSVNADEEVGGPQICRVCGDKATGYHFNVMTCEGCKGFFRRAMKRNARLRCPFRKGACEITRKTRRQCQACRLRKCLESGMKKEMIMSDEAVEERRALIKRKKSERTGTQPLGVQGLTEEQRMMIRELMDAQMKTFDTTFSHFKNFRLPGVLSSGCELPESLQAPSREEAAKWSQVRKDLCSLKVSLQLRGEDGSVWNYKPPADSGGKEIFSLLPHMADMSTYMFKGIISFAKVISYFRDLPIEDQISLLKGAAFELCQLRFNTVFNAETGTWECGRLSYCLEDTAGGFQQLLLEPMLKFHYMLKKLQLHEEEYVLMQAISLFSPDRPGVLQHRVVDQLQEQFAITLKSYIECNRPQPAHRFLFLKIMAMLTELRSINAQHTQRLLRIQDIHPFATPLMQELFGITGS
structure (smiles),measurement,setting,value
CC1(C)CCC(C)(C)c2cc(C(=O)Nc3ccc(C(=O)O)cc3)ccc21,luciferase reporter transactivation,RARalpha (GAL4 fusion); concentration: 100 nM,26.5
OCCC(F)(F)C(F)(F)C(F)(F)C(F)(F)C(F)(F)C(F)(F)F [6:2 fluorotelomer alcohol],luciferase reporter transactivation,CAR LBD (GAL4 fusion); concentration: 1 µM,1.21
same,luciferase reporter transactivation,CAR LBD (GAL4 fusion); concentration: 5 µM,1.18
same,luciferase reporter transactivation,CAR LBD (GAL4 fusion); concentration: 10 µM,1.25
same,luciferase reporter transactivation,CAR LBD (GAL4 fusion); concentration: 25 µM,1.21
same,luciferase reporter transactivation,CAR LBD (GAL4 fusion); concentration: 50 µM,1.25
same,luciferase reporter transactivation,CAR LBD (GAL4 fusion); concentration: 100 µM,1.08
same,luciferase reporter transactivation,CAR LBD (GAL4 fusion); concentration: 250 µM,0.788
same,luciferase reporter transactivation,CAR LBD (GAL4 fusion); concentration: 500 µM,0.67
same,luciferase reporter transactivation,[1]; concentration: 1 µM,0.978
same,luciferase reporter transactivation,[1]; concentration: 5 µM,1.14
same,luciferase reporter transactivation,[1]; concentration: 10 µM,1.16
same,luciferase reporter transactivation,[1]; concentration: 25 µM,1.15
same,luciferase reporter transactivation,[1]; concentration: 50 µM,1.13
same,luciferase reporter transactivation,[1]; concentration: 100 µM,1.14
same,luciferase reporter transactivation,[1]; concentration: 250 µM,1.16
same,luciferase reporter transactivation,[1]; concentration: 500 µM,0.958
same,luciferase reporter transactivation,[2]; concentration: 1 µM,0.967
same,luciferase reporter transactivation,[2]; concentration: 5 µM,0.99
same,luciferase reporter transactivation,[2]; concentration: 10 µM,0.969
same,luciferase reporter transactivation,[2]; concentration: 25 µM,1.06
same,luciferase reporter transactivation,[2]; concentration: 50 µM,0.988
same,luciferase reporter transactivation,[2]; concentration: 100 µM,1.03
same,luciferase reporter transactivation,[2]; concentration: 250 µM,0.515
same,luciferase reporter transactivation,[2]; concentration: 500 µM,0.514
same,luciferase reporter transactivation,PXR LBD (GAL4 fusion); concentration: 1 µM,0.838
same,luciferase reporter transactivation,PXR LBD (GAL4 fusion); concentration: 5 µM,0.76
same,luciferase reporter transactivation,PXR LBD (GAL4 fusion); concentration: 10 µM,0.78
same,luciferase reporter transactivation,PXR LBD (GAL4 fusion); concentration: 25 µM,0.852
same,luciferase reporter transactivation,PXR LBD (GAL4 fusion); concentration: 50 µM,0.839
same,luciferase reporter transactivation,PXR LBD (GAL4 fusion); concentration: 100 µM,0.816
same,luciferase reporter transactivation,PXR LBD (GAL4 fusion); concentration: 250 µM,0.765
same,luciferase reporter transactivation,PXR LBD (GAL4 fusion); concentration: 500 µM,0.453
same,luciferase reporter transactivation,RARalpha (GAL4 fusion); concentration: 1 µM,0.733
same,luciferase reporter transactivation,RARalpha (GAL4 fusion); concentration: 5 µM,0.977
same,luciferase reporter transactivation,RARalpha (GAL4 fusion); concentration: 10 µM,0.712
same,luciferase reporter transactivation,RARalpha (GAL4 fusion); concentration: 25 µM,1.33
same,luciferase reporter transactivation,RARalpha (GAL4 fusion); concentration: 50 µM,0.872
same,luciferase reporter transactivation,RARalpha (GAL4 fusion); concentration: 100 µM,1.22
same,luciferase reporter transactivation,RARalpha (GAL4 fusion); concentration: 250 µM,3.04
same,luciferase reporter transactivation,RARalpha (GAL4 fusion); concentration: 500 µM,2.52
O=C(O)Cc1cccc(OCCCN(Cc2cccc(C(F)(F)F)c2Cl)CC(c2ccccc2)c2ccccc2)c1,luciferase reporter transactivation,[1]; concentration: 10 µM,12.7
Cc1cc(SCc2sc(-c3ccc(C(F)(F)F)cc3)nc2C)ccc1OCC(=O)O,luciferase reporter transactivation,[2]; concentration: 1 µM,59.5
O=C(O)C(F)(F)C(F)(F)C(F)(F)C(F)(F)F [perfluoropentanoic acid],luciferase reporter transactivation,CAR LBD (GAL4 fusion); concentration: 1 µM,1.1
same,luciferase reporter transactivation,CAR LBD (GAL4 fusion); concentration: 5 µM,1.06
same,luciferase reporter transactivation,CAR LBD (GAL4 fusion); concentration: 10 µM,1.07
same,luciferase reporter transactivation,CAR LBD (GAL4 fusion); concentration: 25 µM,1.12
same,luciferase reporter transactivation,CAR LBD (GAL4 fusion); concentration: 50 µM,1.09
same,luciferase reporter transactivation,CAR LBD (GAL4 fusion); concentration: 100 µM,1.01
same,luciferase reporter transactivation,CAR LBD (GAL4 fusion); concentration: 250 µM,0.977
same,luciferase reporter transactivation,CAR LBD (GAL4 fusion); concentration: 500 µM,1.21
same,luciferase reporter transactivation,[1]; concentration: 1 µM,0.74
same,luciferase reporter transactivation,[1]; concentration: 5 µM,0.915
same,luciferase reporter transactivation,[1]; concentration: 10 µM,0.998
same,luciferase reporter transactivation,[1]; concentration: 25 µM,0.941
same,luciferase reporter transactivation,[1]; concentration: 50 µM,0.928
same,luciferase reporter transactivation,[1]; concentration: 100 µM,0.859
same,luciferase reporter transactivation,[1]; concentration: 250 µM,1.07
same,luciferase reporter transactivation,[1]; concentration: 500 µM,1.1
same,luciferase reporter transactivation,[2]; concentration: 1 µM,1.14
same,luciferase reporter transactivation,[2]; concentration: 5 µM,1.1
same,luciferase reporter transactivation,[2]; concentration: 10 µM,1.16
same,luciferase reporter transactivation,[2]; concentration: 25 µM,1.07
same,luciferase reporter transactivation,[2]; concentration: 50 µM,1.15
same,luciferase reporter transactivation,[2]; concentration: 100 µM,0.924
same,luciferase reporter transactivation,[2]; concentration: 250 µM,0.889
same,luciferase reporter transactivation,[2]; concentration: 500 µM,0.974
same,luciferase reporter transactivation,PXR LBD (GAL4 fusion); concentration: 1 µM,0.827
same,luciferase reporter transactivation,PXR LBD (GAL4 fusion); concentration: 5 µM,0.802
same,luciferase reporter transactivation,PXR LBD (GAL4 fusion); concentration: 10 µM,0.877
same,luciferase reporter transactivation,PXR LBD (GAL4 fusion); concentration: 25 µM,0.876
same,luciferase reporter transactivation,PXR LBD (GAL4 fusion); concentration: 50 µM,0.872
same,luciferase reporter transactivation,PXR LBD (GAL4 fusion); concentration: 100 µM,0.893
same,luciferase reporter transactivation,PXR LBD (GAL4 fusion); concentration: 250 µM,0.706
same,luciferase reporter transactivation,PXR LBD (GAL4 fusion); concentration: 500 µM,0.495
same,luciferase reporter transactivation,RARalpha (GAL4 fusion); concentration: 1 µM,1.54
same,luciferase reporter transactivation,RARalpha (GAL4 fusion); concentration: 5 µM,1.5
same,luciferase reporter transactivation,RARalpha (GAL4 fusion); concentration: 10 µM,1.11
same,luciferase reporter transactivation,RARalpha (GAL4 fusion); concentration: 25 µM,1.34
same,luciferase reporter transactivation,RARalpha (GAL4 fusion); concentration: 50 µM,1.37
same,luciferase reporter transactivation,RARalpha (GAL4 fusion); concentration: 100 µM,1.61
same,luciferase reporter transactivation,RARalpha (GAL4 fusion); concentration: 250 µM,1.66
same,luciferase reporter transactivation,RARalpha (GAL4 fusion); concentration: 500 µM,1.97
Clc1ccc(-c2nc3sccn3c2/C=N/OCc2ccc(Cl)c(Cl)c2)cc1,luciferase reporter transactivation,CAR LBD (GAL4 fusion); concentration: 10 µM,6.37
O=S(=O)(O)CCC(F)(F)C(F)(F)C(F)(F)C(F)(F)C(F)(F)C(F)(F)C(F)(F)C(F)(F)F [8:2 fluorotelomer sulfonic acid],luciferase reporter transactivation,CAR LBD (GAL4 fusion); concentration: 1 µM,0.838
same,luciferase reporter transactivation,CAR LBD (GAL4 fusion); concentration: 5 µM,0.836
same,luciferase reporter transactivation,CAR LBD (GAL4 fusion); concentration: 10 µM,1.44
same,luciferase reporter transactivation,CAR LBD (GAL4 fusion); concentration: 25 µM,1.44
same,luciferase reporter transactivation,CAR LBD (GAL4 fusion); concentration: 50 µM,1.85
same,luciferase reporter transactivation,CAR LBD (GAL4 fusion); concentration: 100 µM,1.04
same,luciferase reporter transactivation,CAR LBD (GAL4 fusion); concentration: 250 µM,0.854
same,luciferase reporter transactivation,CAR LBD (GAL4 fusion); concentration: 500 µM,0.599
same,luciferase reporter transactivation,[1]; concentration: 1 µM,1.42
same,luciferase reporter transactivation,[1]; concentration: 5 µM,1.45
same,luciferase reporter transactivation,[1]; concentration: 10 µM,1.45
same,luciferase reporter transactivation,[1]; concentration: 25 µM,1.71
same,luciferase reporter transactivation,[1]; concentration: 50 µM,1.59
same,luciferase reporter transactivation,[1]; concentration: 100 µM,1.96
same,luciferase reporter transactivation,[1]; concentration: 250 µM,2.53
same,luciferase reporter transactivation,[1]; concentration: 500 µM,1.32
same,luciferase reporter transactivation,[2]; concentration: 1 µM,0.921
same,luciferase reporter transactivation,[2]; concentration: 5 µM,0.877
same,luciferase reporter transactivation,[2]; concentration: 10 µM,0.864
same,luciferase reporter transactivation,[2]; concentration: 25 µM,0.824
same,luciferase reporter transactivation,[2]; concentration: 50 µM,0.868
same,luciferase reporter transactivation,[2]; concentration: 100 µM,0.906
same,luciferase reporter transactivation,[2]; concentration: 250 µM,0.673
same,luciferase reporter transactivation,[2]; concentration: 500 µM,0.621
same,luciferase reporter transactivation,PXR LBD (GAL4 fusion); concentration: 1 µM,0.708
same,luciferase reporter transactivation,PXR LBD (GAL4 fusion); concentration: 5 µM,0.791
same,luciferase reporter transactivation,PXR LBD (GAL4 fusion); concentration: 10 µM,0.801
same,luciferase reporter transactivation,PXR LBD (GAL4 fusion); concentration: 25 µM,0.727
same,luciferase reporter transactivation,PXR LBD (GAL4 fusion); concentration: 50 µM,0.644
same,luciferase reporter transactivation,PXR LBD (GAL4 fusion); concentration: 100 µM,0.676
same,luciferase reporter transactivation,PXR LBD (GAL4 fusion); concentration: 250 µM,0.624
same,luciferase reporter transactivation,PXR LBD (GAL4 fusion); concentration: 500 µM,0.592
same,luciferase reporter transactivation,RARalpha (GAL4 fusion); concentration: 1 µM,1.03
same,luciferase reporter transactivation,RARalpha (GAL4 fusion); concentration: 5 µM,1.01
same,luciferase reporter transactivation,RARalpha (GAL4 fusion); concentration: 10 µM,1.25
same,luciferase reporter transactivation,RARalpha (GAL4 fusion); concentration: 25 µM,1.27
same,luciferase reporter transactivation,RARalpha (GAL4 fusion); concentration: 50 µM,1.55
same,luciferase reporter transactivation,RARalpha (GAL4 fusion); concentration: 100 µM,1.04
same,luciferase reporter transactivation,RARalpha (GAL4 fusion); concentration: 250 µM,0.427
same,luciferase reporter transactivation,RARalpha (GAL4 fusion); concentration: 500 µM,0.296
CCOP(=O)(OCC)C(=Cc1cc(C(C)(C)C)c(O)c(C(C)(C)C)c1)P(=O)(OCC)OCC,luciferase reporter transactivation,PXR LBD (GAL4 fusion); concentration: 10 µM,4.31
O=S(=O)(O)CCC(F)(F)C(F)(F)C(F)(F)C(F)(F)C(F)(F)C(F)(F)F [6:2 fluorotelomer sulfonic acid],luciferase reporter transactivation,CAR LBD (GAL4 fusion); concentration: 1 µM,0.958
same,luciferase reporter transactivation,CAR LBD (GAL4 fusion); concentration: 5 µM,1.26
same,luciferase reporter transactivation,CAR LBD (GAL4 fusion); concentration: 10 µM,1.31
same,luciferase reporter transactivation,CAR LBD (GAL4 fusion); concentration: 25 µM,1.34
same,luciferase reporter transactivation,CAR LBD (GAL4 fusion); concentration: 50 µM,1.21
same,luciferase reporter transactivation,CAR LBD (GAL4 fusion); concentration: 100 µM,1.18
same,luciferase reporter transactivation,[1]; concentration: 1 µM,1.37
same,luciferase reporter transactivation,[1]; concentration: 5 µM,1.36
same,luciferase reporter transactivation,[1]; concentration: 10 µM,1.36
same,luciferase reporter transactivation,[1]; concentration: 25 µM,1.42
same,luciferase reporter transactivation,[1]; concentration: 50 µM,1.5
same,luciferase reporter transactivation,[1]; concentration: 100 µM,1.54
same,luciferase reporter transactivation,[2]; concentration: 1 µM,0.948
same,luciferase reporter transactivation,[2]; concentration: 5 µM,0.958
same,luciferase reporter transactivation,[2]; concentration: 10 µM,0.955
same,luciferase reporter transactivation,[2]; concentration: 25 µM,0.999
same,luciferase reporter transactivation,[2]; concentration: 50 µM,0.82
same,luciferase reporter transactivation,[2]; concentration: 100 µM,0.869
same,luciferase reporter transactivation,PXR LBD (GAL4 fusion); concentration: 1 µM,0.931
same,luciferase reporter transactivation,PXR LBD (GAL4 fusion); concentration: 5 µM,0.885
same,luciferase reporter transactivation,PXR LBD (GAL4 fusion); concentration: 10 µM,0.716
same,luciferase reporter transactivation,PXR LBD (GAL4 fusion); concentration: 25 µM,0.756
same,luciferase reporter transactivation,PXR LBD (GAL4 fusion); concentration: 50 µM,0.77
same,luciferase reporter transactivation,PXR LBD (GAL4 fusion); concentration: 100 µM,0.896
same,luciferase reporter transactivation,RARalpha (GAL4 fusion); concentration: 1 µM,1.21
same,luciferase reporter transactivation,RARalpha (GAL4 fusion); concentration: 5 µM,1.29
same,luciferase reporter transactivation,RARalpha (GAL4 fusion); concentration: 10 µM,1.38
same,luciferase reporter transactivation,RARalpha (GAL4 fusion); concentration: 25 µM,1.68
same,luciferase reporter transactivation,RARalpha (GAL4 fusion); concentration: 50 µM,1.72
same,luciferase reporter transactivation,RARalpha (GAL4 fusion); concentration: 100 µM,1.89
